According to PubChem BioAssay (Tox21):
Results filed as inconclusive are left out. Active and inactive are the calls of the source. The call rests on the fitted dose curve; in most records, active means well fitted cell-killing curve with a large enough effect in the repeat runs; inconclusive means weak or mixed curves, or effect the other way; inactive means flat fitted curve, though single readings scatter.

Assay: qHTS assay to identify small molecule antagonists of the androgen receptor (AR) signaling pathway using the MDA cell line - cell viability counter screen (AID 743041; further: nearly all actives have a fitted effect of over 45% in size)
Conditions: MDA-kb2 viability, CellTiter-Fluor, 16 h, cells co-treated with R1881 androgen agonist; series mostly up to 70.3 µM; viability change, negative = cytotoxic: at the top concentration
From the text: National Center for Advancing Translational Sciences [NCATS]
NIH Chemical Genomics Center [NCGC]
U.S. Environmental Protection Agency [EPA]
National Institutes of Environmental Health Sciences [NIEHS]
National Toxicology Program [NTP]
U.S. Food and Drug Administration [FDA]
Androgen receptor (AR), a nuclear hormone receptor, plays a critical role in AR-dependent prostate cancer and other androgen related diseases. Endocrine disrupting chemicals (EDCs) and their interactions with steroid hormone receptors like AR may cause disruption of normal endocrine function as well as interfere with metabolic homeostasis, reproduction, developmental and behavioral functions. To identify the compounds that inhibit AR signaling, MDA-kb2 AR-luc cell line (from ATCC, deposited by Wilson et al.) was used to screen the Tox21 10K compound library. MDA-kb2 AR-luc cell line is human breast carcinoma cell line that was stably transfected with a luciferase reporter gene under control of the MMTV promoter containing response elements for both androgen receptor (AR) and glucocorticoid receptor (GR). The cytotoxicity of the Tox21 compound library against the MDA-kb2 AR-luc cell line was tested in parallel by measuring the cell viability using CellTiter-Fluor assay (Promega, Madison, WI) in the same wells.
Tox21 Assay Protocol Summary:
MDA-kb2 AR-luc cells were dispensed at 3,000 cells/4 uL/well of culture medium into white wall/solid-bottom 1536-well plates using a Multidrop Combi (ThermoFisher Scientific, Waltham, MA) dispenser. After the assay plates were incubated at a 37C and 0% CO2 for 5 hr, 23 nL of compounds dissolved in DMSO, positive controls or DMSO only was transferred to the assay plate by a Pintool station (Kalypsys, San Diego, CA), followed by addition of 1 uL of agonist (R1881) in culture medium using a Bioraptr Flying Reagent Dispenser (FRD) workstation (Beckman Coulter, Indianapolis, IN, USA). The plates were incubated at a 37C and 0% CO2 for 16 h. After 15.5 h incubation, 1uL of CellTiter-Fluor reagent (Promega) was added using a Bioraptr FRD to each plate for measuring cytotoxicity. The fluorescence intensity was quantified on a ViewLux plate reader (PerkinElmer, Shelton, CT) following 30 min incubation at 37C and 0% CO2.
On the % scale 0 is the no-effect control and ±100 the full control effect; potency means the concentration at half of the fitted maximal effect.

| Structure (SMILES) | viability change, negative = cytotoxic | Potency |
| --- | --- | --- |
| Cc1cc(S(=O)(=O)O)c(N)cc1Cl | 2.47% [at 95 µM] (inactive) | – |
| C=C(C)C(=O)OCCOP(=O)(O)O | -0.47% [at 95 µM] (inactive) | – |
| Cc1ccsc1C(=CCCN1CCC[C@@H](C(=O)O)C1)c1sccc1C | -4.1% (inactive) | – |
| CCCCCCCCOC(=O)CCCCCCCCC(=O)OCCCCCCCC | 1.79% (inactive) | – |
| CCOC(=O)NCCC[Si](OCC)(OCC)OCC | 3.86% (inactive) | – |
| CC(C)(C)c1ccc(OC(=O)c2ccccc2O)cc1 | 6.38% (inactive) | – |
| COC(C)CCO (stereo not given) | -1.58% (inactive) | – |
| Cc1ccc(C=O)s1 | 24.9% (inactive) | – |
| CCN(CC)CC1CCCCN1CC(=O)N1c2ccccc2C(=O)Nc2cccnc21 (stereo not given) | 0.889% (inactive) | – |
| CC/C=C\CCOC(=O)C(C)C | 3.02% (inactive) | – |
| CC(C)(C)c1cccc(O)c1 | -5.8% (inactive) | – |
| CCCc1c2oc(C(=O)O)cc(=O)c2cc2c(=O)cc(C(=O)O)n(CC)c12 | -0.836% (inactive) | – |
| CCC(=O)O[C@]1(C(=O)SCF)[C@H](C)C[C@H]2[C@@H]3C[C@H](F)C4=CC(=O)C=C[C@]4(C)[C@@]3(F)[C@@H](O)C[C@@]21C | 15.8% [at 32.5 µM] (inactive) | – |
| CC1(C)O[C@@H]2C[C@H]3[C@@H]4CCC5=CC(=O)CC[C@]5(C)[C@@]4(F)[C@@H](O)C[C@]3(C)[C@]2(C(=O)CCl)O1 | -1.2% [at 32.5 µM] (inactive) | – |
| C[C@]12C(=O)OC(=O)[C@H]1[C@H]1C=C[C@@H]2C1 | 5.61% [at 95 µM] (inactive) | – |
| COc1ccccc1OCC(O)COC(N)=O (stereo not given) | 8.25% [at 32.5 µM] (inactive) | – |
| O=C1CCCCCCCCCCC(=O)OCCO1 | -1.71% (inactive) | – |
| CCCN(CCC)C(=O)C(CCC(=O)O)NC(=O)c1ccccc1 (stereo not given) | -4.09% (inactive) | – |
| O=C1CCN(c2ccccc2)N1 | -1.77% [at 95 µM] (inactive) | – |
| CCOC(=O)CS | -22.5% [at 95 µM] (inactive) | – |

| Structure (SMILES) | viability change, negative = cytotoxic | Potency |
| --- | --- | --- |
| Clc1cccc(-c2cc(Cl)cc(Cl)c2)c1 | -5.27% (inactive) | – |
| FC(F)(F)C(Cl)(Cl)Cl | 3.54% (inactive) | – |
| O=C1CCCCC1C1CCCCC1 (stereo not given) | -10.5% (inactive) | – |
| CC[C@H]1CC[C@H](NCc2cc3c(cc2OC)[C@H]2C[C@H]2C(=O)N3C)[C@H](c2ccccc2)N1 | – | 68.6 µM (active) |
| CC/C=C\CCOC(=O)CCCCC | -3.29% (inactive) | – |
| CCN1CC(CCN2CCOCC2)C(c2ccccc2)(c2ccccc2)C1=O (stereo not given) | -2.61% (inactive) | – |
| CC(C)NC[C@@H](O)COc1cccc2ccccc12 | 5.36% (inactive) | – |
| c1ccc(CN(CC2=NCCN2)c2ccccc2)cc1 | -16.4% (inactive) | – |
| CO[C@@]1(NC(=O)CSCC#N)C(=O)N2C(C(=O)O)=C(CSc3nnnn3C)CS[C@@H]21 | 1.39% (inactive) | – |
| C[C@@H]1CN(c2c(F)c(F)c3c(=O)c(C(=O)O)cn(C4CC4)c3c2F)C[C@H](C)N1 | -2.66% (inactive) | – |
| CCCNC(C)(C)COC(=O)c1ccccc1 | 0.97% (inactive) | – |
| COC(=O)N[C@H](C(=O)N[C@@H](Cc1ccccc1)[C@@H](O)CN(Cc1ccc(-c2ccccn2)cc1)NC(=O)[C@@H](NC(=O)OC)C(C)(C)C)C(C)(C)C | -1.49% (inactive) | – |
| CC(C)(C)C1CCCCC1=O (stereo not given) | 2.22% (inactive) | – |
| O=C(O)[C@@H](O)[C@H](O)[C@H](O)[C@@H](O)C(=O)O | -0.971% (inactive) | – |
| N#Cc1ccc(C(c2ccc(C#N)cc2)n2cncn2)cc1 | – | inactive |
| CCCNC(C)C(=O)Nc1c(C)csc1C(=O)OC (stereo not given) | 3.61% [at 32.5 µM] (inactive) | – |
| O=c1[nH]cnc2c1ncn2[C@@H]1O[C@H](CO)[C@@H](O)[C@H]1O | -1.21% (inactive) | – |
| CCc1cc(Cl)c(OC)c(C(=O)NC[C@@H]2CCCN2CC)c1O | – | inactive |
| COC(=O)c1ccc(OC)cc1 | 4.21% (inactive) | – |
| COc1ccc(Nc2ccc(OC)cc2)cc1 | -3.22% [at 95 µM] (inactive) | – |
